Several values for one entry are separate records, joined by “and”; a condition that tells them apart may be missing. Equal entries are not always repeated. Activity calls are given as the source filed them. Unless noted, the rule behind the calls is not given here.
What was measured:
[1] = system: Wnt5a (protein binding on small-molecule microarray); test: Wnt5a binders on small-molecule microarray, primary screen, biophysical, 635/667 nm fluorescence (AID 1142); details: 635 nm fluorescence, higher = more signal;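 note: fluorescence read at 667 nm with signal to noise per printed feature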
[2] = cell viability in Huh7 cells, primary screen, cytotoxicity control for HCV replication inhibitor project, CellTiter-Glo luminescence, basal, 48 h (AID 1143); details: Huh7 HCV replicon, higher = more signal, called active from +8 up or from −8 down;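 note: Huh7 hepatoma cells carrying a hepatitis C replication reporter with no stimulus; test concentration not given here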
[3] = P. aeruginosa biofilm formation inhibitors, primary screen, PAO1 strain, BacTiter-Glo luminescence, LB-PBS (AID 1144); details: 12 h, higher = more signal
[4] = CREB reporter modulators without forskolin, primary screen, cell-based, PC12, CRE-LacZ reporter, unstimulated (AID 1145); details: no forskolin, luminescence, 4.5 h, higher = more signal, called active from +8 up or from −8 down
[5] = CREB reporter modulators under forskolin, primary screen, cell-based, PC12, CRE-LacZ reporter, forskolin-stimulated (AID 1146); details: luminescence, 4.5 h, higher = more signal, called active from +8 up or from −8 down;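 note: PC12 cells with 6xCRE LacZ reporter stimulated by forskolin 10 µM; beta-galactosidase reporter signal reflecting CREB driven transcription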
[6] = target: Streptavidin (Streptomyces avidinii) (UniProt P22629); test: streptavidin binders on small-molecule microarray, primary screen, artefact control for SMM compound annotation, biophysical, 635/667 nm fluorescence (AID 1147); details: streptavidin binding, higher = more signal;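 note: signal reflects streptavidin binding to arrayed compounds as a control protein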
Streptavidin (Streptomyces avidinii), sequence (P22629 whole entry, looked up): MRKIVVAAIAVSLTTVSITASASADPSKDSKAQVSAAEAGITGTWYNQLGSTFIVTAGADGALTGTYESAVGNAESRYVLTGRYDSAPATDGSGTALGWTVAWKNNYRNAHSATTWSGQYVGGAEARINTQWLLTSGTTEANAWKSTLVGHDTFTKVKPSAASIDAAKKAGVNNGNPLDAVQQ

[7] = small-molecule binders of probe aInhba, primary screen, biochemical, small-molecule microarray, 635/667 nm fluorescence (AID 1148); details: higher = more signal;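 note: score merges 667nm spot fluorescence with signal-to-noise for antibody binding to printed compounds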
Torsin-1A (Homo sapiens) [8] = target: Torsin-1A (Homo sapiens) (UniProt O14656); test: torsin A binders from cell lysate, primary screen, small-molecule microarray, wild-type, 635/667 nm (AID 1149); details: COS7 hTOR1A-WT lysate, 635 nm fluorescence, higher = more signal
Torsin-1A (Homo sapiens), sequence (O14656 whole entry, looked up): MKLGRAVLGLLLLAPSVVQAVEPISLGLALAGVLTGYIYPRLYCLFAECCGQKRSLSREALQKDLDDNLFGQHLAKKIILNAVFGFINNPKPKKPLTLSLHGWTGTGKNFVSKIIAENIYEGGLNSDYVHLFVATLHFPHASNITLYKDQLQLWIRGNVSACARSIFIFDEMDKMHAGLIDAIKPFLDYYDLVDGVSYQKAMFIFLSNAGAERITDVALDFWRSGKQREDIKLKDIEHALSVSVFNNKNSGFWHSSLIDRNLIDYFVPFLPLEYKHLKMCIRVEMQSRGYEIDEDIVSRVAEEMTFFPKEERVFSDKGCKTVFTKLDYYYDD

Torsin-1A (Homo sapiens) [9] = target: Torsin-1A (Homo sapiens) (UniProt O14656); test: small-molecule binders of mutant TOR1A in lysate, primary screen, cell lysate, small-molecule microarray, COS7 lysate, 635/667 nm fluorescence (AID 1150); details: COS7 hTOR1A mutant lysate, 635 nm fluorescence, higher = more signal;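 note: score pools 667 nm emission and signal to noise measuring lysate protein binding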
[10] = system: Sonic hedgehog protein (Shh); test: small-molecule binders of Shh protein, primary screen, biochemical, small-molecule microarray, 635/667 nm fluorescence (AID 1151); details: small-molecule microarray binding, 635 nm fluorescence; higher = more signal;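 note: Shh protein binding to compounds spotted on small-molecule microarray slides; score combines spot fluorescence intensity with signal-to-noise across triplicate slides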
[11] = E. coli DRC41 culture turbidity changes, primary screen, E. coli filamentation inducer project, strain DRC41, OD650, 48 h (AID 1152);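 note: E. coli MC1000 strain DRC41 lacking acrAB efflux pump and sulA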; details: E. coli DRC41 (acrAB sulA), higher = more signal, called active from +8 up or from −8 down
[12] = small-molecule binders of probe aLefty1, primary screen, biochemical, small-molecule microarray, 635/667 nm fluorescence (AID 1153); details: higher = more signal;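 note: score merges spot fluorescence with signal-to-noise ratio from the scanned slide images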
[13] = PSAC antagonists in infected red cells, primary screen, cell-based, P. falciparum Indochina, OD700, 1 h (AID 1154); details: P. falciparum Indochina infected RBC osmotic lysis, higher = more signal, called active from +8 up or from −8 down
[14] = PSAC antagonists in infected red cells, primary screen, cell-based, P. falciparum Indochina, OD700, 2 h (AID 1155);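 note: lysis reports solute entry through the parasite surface anion channel PSAC; channel blockers reduce lysis of infected cells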; details: P. falciparum Indochina infected erythrocytes, osmotic lysis OD700; higher = more signal, called active from +8 up or from −8 down
[15] = osmotic lysis modulators in infected erythrocytes, primary screen, PSAC antagonist project, cell-based, P. falciparum Indochina, OD700, 3 h (AID 1156); details: higher = more signal, called active from +8 up or from −8 down
[16] = PSAC antagonists in infected red cells, primary screen, cell-based, P. falciparum Indochina, OD700, 18 h (AID 1157); details: P. falciparum Indochina infected erythrocytes, osmotic lysis OD700, 18 h; higher = more signal, called active from +8 up or from −8 down
[17] = modulators of S6 phosphorylation in cells, primary screen, cell-based, A549, cytoblot, luminescence, serum-stimulated (AID 1158); details: A549 phospho-S6 cytoblot, 5 h, higher = more signal;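 note: serum-stimulated A549 lung adenocarcinoma cells; signal is phosphorylated S6 detected by cytoblot immunostaining with HRP secondary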
[18] = target: NADPH oxidase 2 (Homo sapiens) (UniProt P04839); test: NOX2-dependent H2O2 signal modulators, primary screen, NOX inhibitor project, cell-based, HEK293-NOX2, PMA-stimulated, Amplex Red fluorescence (AID 1159); details: 45 min, higher = more signal, called active from +8 up or from −8 down; note: test concentration not given here
NADPH oxidase 2 (Homo sapiens), sequence (P04839 whole entry, looked up): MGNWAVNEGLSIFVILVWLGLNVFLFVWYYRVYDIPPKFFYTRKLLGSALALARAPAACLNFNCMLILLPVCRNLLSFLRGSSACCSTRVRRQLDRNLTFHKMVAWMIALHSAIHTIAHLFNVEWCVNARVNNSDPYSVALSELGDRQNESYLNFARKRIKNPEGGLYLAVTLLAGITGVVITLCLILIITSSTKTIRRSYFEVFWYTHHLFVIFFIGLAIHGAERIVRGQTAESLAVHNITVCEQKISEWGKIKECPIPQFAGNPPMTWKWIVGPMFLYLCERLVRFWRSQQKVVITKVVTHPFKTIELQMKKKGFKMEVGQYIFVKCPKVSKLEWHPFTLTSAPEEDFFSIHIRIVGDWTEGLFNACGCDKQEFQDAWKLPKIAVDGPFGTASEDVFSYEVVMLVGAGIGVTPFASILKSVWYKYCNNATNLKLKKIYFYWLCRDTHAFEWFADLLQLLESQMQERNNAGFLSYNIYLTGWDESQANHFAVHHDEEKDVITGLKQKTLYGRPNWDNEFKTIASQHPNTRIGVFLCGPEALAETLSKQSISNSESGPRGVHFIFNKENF

[19] = target: NADPH oxidase 4 (Homo sapiens) (UniProt Q9NPH5); test: NOX4-dependent H2O2 signal modulators, primary screen, NOX inhibitor project, cell-based, HEK293-NOX4, tetracycline-induced, Amplex Red fluorescence (AID 1160); details: 45 min, higher = more signal, called active from +8 up or from −8 down
NADPH oxidase 4 (Homo sapiens), sequence (Q9NPH5 whole entry, looked up): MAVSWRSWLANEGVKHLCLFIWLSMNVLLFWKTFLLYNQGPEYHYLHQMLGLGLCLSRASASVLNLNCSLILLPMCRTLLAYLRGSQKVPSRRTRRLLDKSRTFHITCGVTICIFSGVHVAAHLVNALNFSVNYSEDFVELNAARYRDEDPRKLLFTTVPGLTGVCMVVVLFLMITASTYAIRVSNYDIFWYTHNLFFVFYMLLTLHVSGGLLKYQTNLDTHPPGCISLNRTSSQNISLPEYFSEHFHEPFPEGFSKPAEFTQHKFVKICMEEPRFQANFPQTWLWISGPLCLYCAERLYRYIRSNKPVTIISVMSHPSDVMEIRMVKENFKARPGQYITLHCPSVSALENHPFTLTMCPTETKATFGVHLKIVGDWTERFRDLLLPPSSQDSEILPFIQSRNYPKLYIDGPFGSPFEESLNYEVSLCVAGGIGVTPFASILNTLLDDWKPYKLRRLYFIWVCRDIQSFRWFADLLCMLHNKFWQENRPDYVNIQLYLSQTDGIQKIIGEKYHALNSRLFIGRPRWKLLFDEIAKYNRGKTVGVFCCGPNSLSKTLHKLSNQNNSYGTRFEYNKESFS

[20] = target: NADPH oxidase 5 (Homo sapiens) (UniProt Q96PH1); test: NOX5-dependent H2O2 signal modulators, primary screen, NOX inhibitor project, cell-based, HEK293-NOX5, Amplex Red fluorescence (AID 1161); details: HEK293-NOX5, ionomycin, 45 min, higher = more signal
NADPH oxidase 5 (Homo sapiens), sequence (Q96PH1 whole entry, looked up): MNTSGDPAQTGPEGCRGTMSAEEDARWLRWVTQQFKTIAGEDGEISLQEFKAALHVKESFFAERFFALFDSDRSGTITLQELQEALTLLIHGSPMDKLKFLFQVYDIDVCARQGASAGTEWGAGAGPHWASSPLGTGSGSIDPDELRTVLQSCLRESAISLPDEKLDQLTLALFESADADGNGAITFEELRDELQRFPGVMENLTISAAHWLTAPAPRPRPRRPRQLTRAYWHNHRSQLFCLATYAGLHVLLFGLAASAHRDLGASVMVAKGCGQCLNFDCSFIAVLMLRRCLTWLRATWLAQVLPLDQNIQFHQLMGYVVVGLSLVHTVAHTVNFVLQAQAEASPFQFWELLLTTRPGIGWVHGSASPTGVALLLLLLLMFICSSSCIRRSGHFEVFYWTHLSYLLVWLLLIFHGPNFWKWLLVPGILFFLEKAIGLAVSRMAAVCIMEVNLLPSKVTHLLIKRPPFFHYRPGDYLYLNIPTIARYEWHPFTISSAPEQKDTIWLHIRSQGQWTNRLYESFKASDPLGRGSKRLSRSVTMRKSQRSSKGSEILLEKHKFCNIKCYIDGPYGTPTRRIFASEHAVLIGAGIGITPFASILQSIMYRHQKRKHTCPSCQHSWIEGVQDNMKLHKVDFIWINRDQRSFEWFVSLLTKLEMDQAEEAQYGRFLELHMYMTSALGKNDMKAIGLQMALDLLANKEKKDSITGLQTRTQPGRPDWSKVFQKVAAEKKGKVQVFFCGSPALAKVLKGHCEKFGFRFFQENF

SMILES	composite z-score [1]	z-score [2]	z-score [3]	z-score [4]	z-score [5]	composite z-score [6]	composite z-score [7]	composite z-score (Torsin-1A (Homo sapiens) [8])	composite z-score (Torsin-1A (Homo sapiens) [9])	composite z-score [10]	z-score [11]	composite z-score [12]	z-score [13]	z-score [14]	z-score [15]	z-score [16]	z-score [17]	z-score [18]	z-score [19]	z-score [20]
C=C[C@@H](OC)[C@H](O)c1ccc(O)c(F)c1	-0.843 and -0.24	0.558 (inactive) and -0.495 (inactive)	-0.776 (inactive) and 0.181 (inactive)	0.572 (inactive) and 0.427 (inactive)	-0.881 (inactive) and -0.122 (inactive)	-1.35 and -1.17	-0.314 and -0.154	-1.65 and -0.846	-2.28 and -0.978	-0.644 and 0.0436	0.0737 (inactive) and 1.88 (inactive)	-0.284 and -0.196	0.268 (inactive) and -0.347 (inactive)	-0.132 (inactive) and -0.266 (inactive)	-0.387 (inactive) and -0.924 (inactive)	0.426 (inactive) and -1.02 (inactive)	-0.422 and 1.68	0.203 (inactive) and -0.689 (inactive)	-1.69 (inactive) and -0.842 (inactive)	-1.64 and -1.95
COC(=O)C1=C(C)N(Cc2ccccc2)[C@]23O[C@](C(=O)OC)(C(=O)N2[C@@H]1c1ccccc1)[C@@H](C(=O)OC)[C@H]3C(=O)OC	-0.13 and 0.206	0.36 (inactive) and 0.333 (inactive)	-0.754 (inactive) and 0.0472 (inactive)	0.745 (inactive) and -0.487 (inactive)	-0.998 (inactive) and -0.909 (inactive)	-0.895 and -0.188	-0.188 and -0.218	-0.0921 and 0.481	-0.107 and 0.299	-0.652 and 0.611	0.514 (inactive) and 0.184 (inactive)	-0.282 and -0.0011	0.295 (inactive) and 0.114 (inactive)	0.185 (inactive) and 0.319 (inactive)	0.285 (inactive) and -0.414 (inactive)	-0.022 (inactive) and 0.17 (inactive)	-0.046 and 0.635	1.8 (inactive) and -0.506 (inactive)	-1.42 (inactive) and -0.0445 (inactive)	0.371 and 0.422
C=CCN(Cc1ccccc1)C(=O)C(c1cccs1)N(C(=O)/C=C\C(=O)O)c1c(Cl)cccc1CO (stereo not given)	-0.835 and -0.796	-0.109 (inactive) and 0.446 (inactive)	-1.78 (inactive) and 0.911 (inactive)	-1.44 (inactive) and 0.191 (inactive)	-0.418 (inactive) and -0.107 (inactive)	-1.7 and -1.08	-0.154 and -0.176	-2.82 and -2.49	0.702 and -1.72	-0.877 and -0.78	-0.608 (inactive) and -0.244 (inactive)	-0.855 and -0.191	-0.152 (inactive) and -0.0214 (inactive)	0.0805 (inactive) and 0.266 (inactive)	0.617 (inactive) and -0.39 (inactive)	0.306 (inactive) and 0.109 (inactive)	0.0278 and -0.193	-0.0842 (inactive) and 0.208 (inactive)	-0.662 (inactive) and -0.417 (inactive)	0.0528 and 0.284
C=CCN(Cc1ccccc1)C(=O)C1N(CCOCCO)C(=O)C2C(C(=O)O)C3C=CC21O3 (stereo not given)	-0.0792 and -1.24	-2.27 (inactive) and 0.247 (inactive)	-0.0168 (inactive)	-0.484 (inactive) and -0.753 (inactive)	-0.347 (inactive) and -0.736 (inactive)	-1.36 and -1.24	-0.282 and -0.0645	-2.62 and -3.49	-1.89 and -3.16	-1.64 and -2	2.01 (inactive) and 0.924 (inactive)	0.0429 and 0.101	-0.451 (inactive) and 0.417 (inactive)	-1.31 (inactive) and -0.103 (inactive)	-1.39 (inactive) and -0.519 (inactive)	-1.71 (inactive) and 0.0394 (inactive)	0.506 and 0.245	1.22 (inactive) and 0.583 (inactive)	-0.586 (inactive) and -2.52 (inactive)	0.93 and -0.825
C=CC[C@@H](O)c1ccc(O)c(F)c1	-0.54 and -0.38	0.504 (inactive) and -1.51 (inactive)	-0.222 (inactive)	-0.403 (inactive) and 0.0632 (inactive)	0.347 (inactive) and -1.46 (inactive)	-1.6 and -1.65	-0.327 and -0.157	-1.73 and -0.874	0.565 and -0.383	-0.97 and 0.89	-0.024 (inactive) and 1.7 (inactive)	-0.216 and -0.0449	0.92 (inactive) and -0.126 (inactive)	0.574 (inactive) and -1.54 (inactive)	-0.0619 (inactive) and -1.38 (inactive)	0.476 (inactive) and -2.12 (inactive)	0.0996 and 0.266	-0.896 (inactive) and -0.237 (inactive)	-1.46 (inactive) and 0.42 (inactive)	-0.436 and 0.271

Reference: PubChem BioAssay
